Reference: PubChem BioAssay (Tox21)
Inconclusive results are not listed. Calls of active or inactive are those of the source. Unless noted, calls follow the shape of the full dose curve.

How the values were obtained:
[1] = molecular target: Acetylcholinesterase (Homo sapiens) (UniProt P22303); experiment: Acetylcholinesterase (AChE) small molecule antagonists: enzyme-based qHTS assay (AID 1347397); details: Potency: AChE enzyme activity inhibition; outcome: AChE enzyme activity inhibition; also: nearly all actives have a fitted effect of over 55% in size
Chain of Acetylcholinesterase (Homo sapiens) (P22303 whole entry, looked up): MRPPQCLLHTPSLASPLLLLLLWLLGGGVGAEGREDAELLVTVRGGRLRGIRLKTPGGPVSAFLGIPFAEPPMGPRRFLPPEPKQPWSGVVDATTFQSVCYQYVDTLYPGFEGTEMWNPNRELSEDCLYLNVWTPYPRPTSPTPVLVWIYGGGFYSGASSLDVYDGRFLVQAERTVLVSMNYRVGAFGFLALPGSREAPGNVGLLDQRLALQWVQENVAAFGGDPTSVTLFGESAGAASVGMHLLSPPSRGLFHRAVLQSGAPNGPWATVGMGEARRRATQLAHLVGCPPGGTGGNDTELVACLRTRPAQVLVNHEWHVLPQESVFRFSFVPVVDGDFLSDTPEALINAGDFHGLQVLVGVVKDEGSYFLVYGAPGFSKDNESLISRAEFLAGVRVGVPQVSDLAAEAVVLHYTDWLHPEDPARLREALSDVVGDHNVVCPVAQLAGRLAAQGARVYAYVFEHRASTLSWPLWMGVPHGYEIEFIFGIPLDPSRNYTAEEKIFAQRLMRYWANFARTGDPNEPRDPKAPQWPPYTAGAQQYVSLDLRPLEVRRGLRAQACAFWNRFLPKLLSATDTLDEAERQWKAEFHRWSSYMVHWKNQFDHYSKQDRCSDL
Summary of the method: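 rhAChE 50 mU/mL (dispensed) + cpd or DMSO, 30 min RT; add DTNB/acetylthiocholine cocktail, 10 min RT; colorimetric thiocholine readout. qHTS, 1536-well format.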

[2] = molecular target: Acetylcholinesterase (Homo sapiens) (UniProt P22303); experiment: Acetylcholinesterase (AChE) small molecule antagonists: fluorescence cell-based qHTS assay (AID 1347398); details: Potency: AChE activity; outcome: AChE activity; also: nearly all actives have a fitted effect of over 50% in size
Summary of the method: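 Read-out is Thiolite Green fluorescence at Ex/Em = 490/520 nm, formed by reaction with thiocholine released when cellular AChE in SH-SY5Y cells hydrolyzes acetylthiocholine. Compounds were preincubated 30 min at 37 C before substrate.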

[3] = molecular target: Acetylcholinesterase (Homo sapiens) (UniProt P22303); experiment: Acetylcholinesterase (AChE) small molecule antagonists: enzyme-based qHTS assay with human liver microsomes (AID 1347399); details: Potency: qHTS inhibition; outcome: qHTS inhibition; also: nearly all actives have a fitted effect of over 60% in size
Summary of the method: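 Recombinant human AChE (50 mU/mL in the enzyme mix) and human liver microsomes (0.25 mg/mL final) were preincubated with compound and NADPH (0.25 mg/mL final) for 30 min at 37 C. Acetylthiocholine/DTNB was then added; thiocholine was read colorimetrically after 10 min at room temperature.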

[4] = qHTS assay for small molecule agonists of the p53 signaling pathway (AID 651631); also: potency is read from the fitted curve at half-maximal effect; nearly all actives have a fitted effect of over 15% in size
Summary of the method: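 HCT-116 cells carrying a beta-lactamase reporter under p53 response elements were dosed with compound for 16 h at 37 °C. LiveBLAzer B/G FRET substrate was then added for 2 h at room temperature, and fluorescence intensity was read to detect pathway agonism.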

[5] = qHTS assay for small molecule agonists of the p53 signaling pathway - cell viability (AID 651633);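 also: p53RE-bla HCT reporter cells with a stable beta-lactamase p53 reporter; series mostly up to about 83 µM; nearly all actives have a fitted effect of over 30% in size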
Summary of the method: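 Viability counter-read: CellTiter-Glo luminescence (30 min, room temperature) in the same p53RE-bla plates. These plates had been exposed to compounds for 16 h at 37 C.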

[6] = qHTS assay for small molecule disruptors of the mitochondrial membrane potential - cell viability (AID 720634);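 also: human HepG2 liver cancer cells; series mostly up to about 83 µM; nearly all actives have a fitted effect of over 20% in size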
Summary of the method: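 Cells: HepG2, 2,000/well, attached overnight. Compound 1 hr, 37 C/5% CO2. +m-MPI dye, +CellTiter-Glo 30 min RT. Readout: luminescence (ATP).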

[7] = qHTS assay to test for compound auto fluorescence at 590 nm (red) in HepG2 cells (AID 720674; active = well fitted curve in the direction sought with a large enough effect in the repeat runs; an effect the other way counts as inactive or inconclusive)
Summary of the method: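 1 hr compound incubation on HepG2 cells, 37 C, 5% CO2; plate read ex 540 nm / em 590 nm; intensities reported as Rose Bengal sodium equivalents.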

[8] = qHTS assay to test for compound auto fluorescence at 535 nm (green) in HepG2 cells (AID 720675; active = well fitted curve in the direction sought with a large enough effect in the repeat runs; an effect the other way counts as inactive or inconclusive)
[9] = qHTS assay to test for compound auto fluorescence at 460 nm (blue) in HEK293 cells (AID 720678; active = well fitted curve in the direction sought with a large enough effect in the repeat runs; an effect the other way counts as inactive or inconclusive)
Summary of the method: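 Measured: blue fluorescence (Ex 405/Em 460 nm) of compound-treated HEK293 cells, incubated overnight at 37C with 5% CO2 and scaled to triamterene equivalents.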

[10] = qHTS assay to test for compound auto fluorescence at 590 nm (red) in HEK293 cells (AID 720679; active = well fitted curve in the direction sought with a large enough effect in the repeat runs; an effect the other way counts as inactive or inconclusive)
Summary of the method: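 Using HEK293 cells at 2,000 per well, the screen added 23 nL of each compound after cell attachment and incubated overnight (37C, 5% CO2). The plate reader then captured red-label fluorescence, Ex/Em 540/590nm.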

[11] = qHTS assay to test for compound auto fluorescence at 535 nm (green) in HEK293 cells (AID 720680; active = well fitted curve in the direction sought with a large enough effect in the repeat runs; an effect the other way counts as inactive or inconclusive)
[12] = qHTS assay to test for compound auto fluorescence at 460 nm (blue) in HEK293 cell free culture (AID 720681; active = well fitted curve in the direction sought with a large enough effect in the repeat runs; an effect the other way counts as inactive or inconclusive)
Summary of the method: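 Blue fluorescence (Ex 405/Em 460 nm, triamterene-equivalent) was read immediately after pin transfer of compound or DMSO into medium (DMEM, 10% FBS) without cells.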

[13] = qHTS assay to test for compound auto fluorescence at 535 nm (green) in HEK293 cell free culture (AID 720682; active = well fitted curve in the direction sought with a large enough effect in the repeat runs; an effect the other way counts as inactive or inconclusive)
Summary of the method: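 Green-label autofluorescence (485 nm excitation, 535 nm emission) measured on compound added to cell-free culture medium (DMEM, 10% FBS). Output is expressed relative to fluorescein.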

[14] = qHTS assay to test for compound auto fluorescence at 590 nm (red) in HEK293 cell free culture (AID 720683; active = well fitted curve in the direction sought with a large enough effect in the repeat runs; an effect the other way counts as inactive or inconclusive)
Summary of the method: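 Red-channel autofluorescence of compounds in culture medium (DMEM, 10% FBS), no cells, measured at 540/590 nm. Rose Bengal sodium is the reference fluorophore for equivalence.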

[15] = qHTS assay to test for compound auto fluorescence at 590 nm (red) in HepG2 cell free culture (AID 720684; active = well fitted curve in the direction sought with a large enough effect in the repeat runs; an effect the other way counts as inactive or inconclusive)
Summary of the method: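 Steps: dispense MEM/10% FBS medium, no cells; pin compound or DMSO vehicle; read red channel, Ex/Em 540/590 nm. Output given as Rose Bengal sodium equivalents.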

[16] = qHTS assay to test for compound auto fluorescence at 460 nm (blue) in HepG2 cell free culture (AID 720685; active = well fitted curve in the direction sought with a large enough effect in the repeat runs; an effect the other way counts as inactive or inconclusive)
Summary of the method: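 Compound (23 nL) or DMSO pinned into cell-free MEM with 10% FBS; blue fluorescence read at 405/460 nm excitation/emission, expressed as auto-fluorescence equivalency to triamterene.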

[17] = qHTS assay to test for compound auto fluorescence at 535 nm (green) in HepG2 cell free culture (AID 720686; active = well fitted curve in the direction sought with a large enough effect in the repeat runs; an effect the other way counts as inactive or inconclusive)
[18] = qHTS assay to test for compound auto fluorescence at 460 nm (blue) in HepG2 cells (AID 720687; active = well fitted curve in the direction sought with a large enough effect in the repeat runs; an effect the other way counts as inactive or inconclusive)
Summary of the method: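 Blue-channel autofluorescence (Ex/Em 405/460 nm, triamterene-equivalent) was measured after 1 hr compound exposure at 37 C, 5% CO2. Cells were HepG2, plated overnight at 37 C in MEM plus 10% FBS.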

[19] = molecular target: Glucocorticoid receptor (Homo sapiens) (UniProt P04150); experiment: qHTS assay to identify small molecule agonists of the glucocorticoid receptor (GR) signaling pathway (AID 720691; active = well fitted activation curve with a large enough effect in the signal ratio in the repeat runs, not every such curve was filed as active; the % refers to the signal ratio)
Chain of Glucocorticoid receptor (Homo sapiens) (P04150 whole entry, looked up): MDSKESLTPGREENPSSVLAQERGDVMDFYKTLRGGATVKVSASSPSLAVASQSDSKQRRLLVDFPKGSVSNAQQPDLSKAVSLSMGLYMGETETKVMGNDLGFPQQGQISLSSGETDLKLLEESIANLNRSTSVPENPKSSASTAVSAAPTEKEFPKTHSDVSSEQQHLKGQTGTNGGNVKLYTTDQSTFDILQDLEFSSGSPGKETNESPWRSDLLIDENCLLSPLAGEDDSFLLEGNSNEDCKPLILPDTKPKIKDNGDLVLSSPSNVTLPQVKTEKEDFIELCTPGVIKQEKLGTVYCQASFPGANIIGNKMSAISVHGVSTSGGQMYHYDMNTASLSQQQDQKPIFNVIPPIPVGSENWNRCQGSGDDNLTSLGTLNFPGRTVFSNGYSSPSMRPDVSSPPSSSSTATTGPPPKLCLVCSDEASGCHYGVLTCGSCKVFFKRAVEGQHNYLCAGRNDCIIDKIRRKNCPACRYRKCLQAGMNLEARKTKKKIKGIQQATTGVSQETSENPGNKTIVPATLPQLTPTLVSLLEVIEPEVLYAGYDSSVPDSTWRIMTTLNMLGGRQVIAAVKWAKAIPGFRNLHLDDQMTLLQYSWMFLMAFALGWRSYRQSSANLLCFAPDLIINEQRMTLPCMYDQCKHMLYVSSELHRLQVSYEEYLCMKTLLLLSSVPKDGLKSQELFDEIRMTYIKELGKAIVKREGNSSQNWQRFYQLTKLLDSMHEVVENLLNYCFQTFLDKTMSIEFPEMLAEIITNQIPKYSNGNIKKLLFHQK
Summary of the method: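 Fluorescence intensity from LiveBLAzer B/G FRET substrate (2 h, room temperature) reports beta-lactamase expression driven by the glucocorticoid response element in GR-bla HeLa cells after 18 h compound exposure at 37 C.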

[20] = molecular target: Glucocorticoid receptor (Homo sapiens) (UniProt P04150); experiment: qHTS assay to identify small molecule antagonists of the glucocorticoid receptor (GR) signaling pathway (AID 720692; active = well fitted inhibition curve with a large enough effect in the signal ratio in the repeat runs, not every such curve was filed as active; the % refers to the signal ratio)
Summary of the method: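 HeLa GR-bla cells; cmpd + dex 5 nM final, 18 h 37 C; LiveBLAzer B/G FRET substrate 2 h RT; fluorescence intensity read. Antagonist mode, qHTS.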

[21] = qHTS assay to identify small molecule antagonists of the glucocorticoid receptor (GR) signaling pathway - cell viability counter screen (AID 720693; active = well fitted curve in the direction sought with a large enough effect in the repeat runs; an effect the other way counts as inactive or inconclusive; also: nearly all actives have a fitted effect of over 55% in size)
[22] = qHTS assay for identifying genotoxic compounds that show differential cytotoxicity against isogenic chicken DT40 cell lines with known DNA damage response pathways - wild type cell line (AID 743012; active = well fitted curve in the direction sought with a large enough effect in the repeat runs; an effect the other way counts as inactive or inconclusive; also: potency is read from the fitted curve at half-maximal effect; nearly all actives have a fitted effect of over 60% in size)
Summary of the method: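 Wild type DT40, 300 cells/well, ~0.5 h settle at 37 C/5% CO2; compounds in DMSO added by pintool; 40 h at 37 C/5% CO2; CellTiter-Glo, 30 min RT; luminescence.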

[23] = qHTS assay for identifying genotoxic compounds that show differential cytotoxicity against isogenic chicken DT40 cell lines with known DNA damage response pathways - Rev3 mutant cell line (AID 743014; active = well fitted curve in the direction sought with a large enough effect in the repeat runs; an effect the other way counts as inactive or inconclusive; also: potency is read from the fitted curve at half-maximal effect; nearly all actives have a fitted effect of over 55% in size)
[24] = qHTS assay for identifying genotoxic compounds that show differential cytotoxicity against isogenic chicken DT40 cell lines with known DNA damage response pathways - Rad54/Ku70 mutant cell line (AID 743015; active = well fitted curve in the direction sought with a large enough effect in the repeat runs; an effect the other way counts as inactive or inconclusive; also: potency is read from the fitted curve at half-maximal effect; nearly all actives have a fitted effect of over 60% in size)
[25] = qHTS assay to identify small molecule antagonists of the androgen receptor (AR) signaling pathway - cell viability counter screen (AID 743033; active = well fitted curve in the direction sought with a large enough effect in the repeat runs; an effect the other way counts as inactive or inconclusive; also: nearly all actives have a fitted effect of over 45% in size)
[26] = molecular target: Androgen receptor (Homo sapiens) (UniProt P10275); experiment: qHTS assay to identify small molecule antagonists of the androgen receptor (AR) signaling pathway (AID 743035; active = well fitted inhibition curve with a large enough effect in the signal ratio in the repeat runs, not every such curve was filed as active; the % refers to the signal ratio; also: potency is read from the fitted curve at half-maximal effect)
Chain of Androgen receptor (Homo sapiens) (P10275 whole entry, looked up): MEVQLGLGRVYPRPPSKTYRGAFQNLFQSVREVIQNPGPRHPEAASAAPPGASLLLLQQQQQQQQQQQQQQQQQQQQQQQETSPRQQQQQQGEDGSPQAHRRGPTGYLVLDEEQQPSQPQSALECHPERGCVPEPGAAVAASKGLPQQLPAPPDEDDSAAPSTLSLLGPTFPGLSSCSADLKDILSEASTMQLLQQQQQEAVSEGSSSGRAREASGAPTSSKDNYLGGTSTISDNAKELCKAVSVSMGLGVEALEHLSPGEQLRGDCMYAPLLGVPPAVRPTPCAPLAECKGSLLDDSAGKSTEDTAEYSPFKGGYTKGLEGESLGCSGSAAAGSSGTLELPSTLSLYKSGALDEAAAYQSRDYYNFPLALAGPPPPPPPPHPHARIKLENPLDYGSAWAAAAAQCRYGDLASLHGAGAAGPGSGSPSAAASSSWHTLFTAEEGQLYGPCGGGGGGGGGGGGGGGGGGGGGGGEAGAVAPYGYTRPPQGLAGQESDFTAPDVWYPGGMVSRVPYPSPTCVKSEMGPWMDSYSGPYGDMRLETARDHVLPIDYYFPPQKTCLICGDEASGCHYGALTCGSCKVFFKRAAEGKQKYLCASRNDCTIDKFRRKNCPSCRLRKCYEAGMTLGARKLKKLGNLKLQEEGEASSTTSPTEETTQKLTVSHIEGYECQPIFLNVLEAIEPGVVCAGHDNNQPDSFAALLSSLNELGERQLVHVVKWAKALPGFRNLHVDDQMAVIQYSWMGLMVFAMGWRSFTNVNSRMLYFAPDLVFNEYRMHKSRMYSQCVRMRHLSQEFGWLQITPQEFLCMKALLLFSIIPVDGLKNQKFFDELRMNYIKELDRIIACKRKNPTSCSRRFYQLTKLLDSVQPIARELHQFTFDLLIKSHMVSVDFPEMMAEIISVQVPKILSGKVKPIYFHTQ
Summary of the method: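 Fluorescence from a beta-lactamase FRET substrate (LiveBLAzer B/G, 2 h, room temperature) measured inhibition of R1881-stimulated signaling in GeneBLAzer AR-UAS-bla HEK293 cells exposed to compound for 16 h at 37C.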

[27] = molecular target: Androgen receptor (Homo sapiens) (UniProt P10275); experiment: qHTS assay to identify small molecule agonists of the androgen receptor (AR) signaling pathway using the MDA cell line (AID 743040; active = well fitted curve in the direction sought with a large enough effect in the repeat runs; an effect the other way counts as inactive or inconclusive; also: nearly all actives have a fitted effect of over 20% in size)
Summary of the method: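 Cells plated, 5 h at 37C/0% CO2; compound or DMSO pinned; 16 h at 37C; ONE-Glo added; luminescence measured after 30 min at room temperature. Reporter line: MDA-kb2 with MMTV-luciferase responsive to AR and GR.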

[28] = molecular target: Androgen receptor (Homo sapiens) (UniProt P10275); experiment: qHTS assay to identify small molecule antagonists of the androgen receptor (AR) signaling pathway using the MDA cell line (AID 743042; active = well fitted curve in the direction sought with a large enough effect in the repeat runs; an effect the other way counts as inactive or inconclusive; also: nearly all actives have a fitted effect of over 55% in size)
Summary of the method: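 Antagonist mode: compounds plus R1881 agonist added to MDA-kb2 AR-luc cells, incubated 16 h at 37C. Luciferase reporter luminescence quantified, with multiplexed CellTiter-Fluor readout for cell viability.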

[29] = qHTS assay to identify small molecule antagonists of the thyroid receptor (TR) signaling pathway - cell viability counter screen (AID 743064; active = well fitted curve in the direction sought with a large enough effect in the repeat runs; an effect the other way counts as inactive or inconclusive; also: potency is read from the fitted curve at half-maximal effect; nearly all actives have a fitted effect of over 50% in size)
Summary of the method: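 GH3.TRE-Luc rat pituitary cells dosed after 4 hr plating, co-stimulated with T3 at 1 nM final, incubated 23.5 h at 37 C. Viability measured in the same wells by CellTiter-Fluor fluorescence after 30 min further at 37 C.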

[30] = qHTS assay to identify small molecule antagonists of the thyroid receptor (TR) signaling pathway (AID 743065; active = well fitted curve in the direction sought with a large enough effect in the repeat runs; an effect the other way counts as inactive or inconclusive)
Summary of the method: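 Antagonism measured as loss of luciferase signal in GH3 cells stably carrying a TRE-luciferase reporter, co-treated with compound and T3 (1 nM final) for 23.5 h at 37 C. Viability was read in the same well by CellTiter-Fluor.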

[31] = molecular target: Estrogen receptor (Homo sapiens) (UniProt P03372); experiment: qHTS assay to identify small molecule antagonists of the estrogen receptor alpha (ER-alpha) signaling pathway (AID 743069; active = well fitted curve in the direction sought with a large enough effect in the signal ratio in the repeat runs, not every such curve was filed as active; the % refers to the signal ratio)
Chain of Estrogen receptor (Homo sapiens) (P03372 whole entry, looked up): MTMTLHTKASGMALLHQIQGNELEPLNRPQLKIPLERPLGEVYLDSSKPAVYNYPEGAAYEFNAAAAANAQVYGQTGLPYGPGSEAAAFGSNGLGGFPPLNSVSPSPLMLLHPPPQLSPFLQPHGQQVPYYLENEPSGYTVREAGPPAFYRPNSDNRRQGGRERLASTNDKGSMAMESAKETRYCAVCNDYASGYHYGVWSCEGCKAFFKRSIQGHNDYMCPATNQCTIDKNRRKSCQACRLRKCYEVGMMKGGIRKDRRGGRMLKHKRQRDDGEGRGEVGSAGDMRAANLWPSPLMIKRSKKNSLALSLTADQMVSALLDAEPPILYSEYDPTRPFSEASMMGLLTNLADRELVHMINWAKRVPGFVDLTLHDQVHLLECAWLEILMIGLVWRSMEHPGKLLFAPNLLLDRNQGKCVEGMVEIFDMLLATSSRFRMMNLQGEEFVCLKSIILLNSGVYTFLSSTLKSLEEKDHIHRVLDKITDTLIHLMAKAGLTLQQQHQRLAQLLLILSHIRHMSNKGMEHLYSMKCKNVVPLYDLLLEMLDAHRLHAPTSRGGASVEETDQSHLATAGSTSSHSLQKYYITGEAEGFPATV
Summary of the method: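 ER-alpha-UAS-bla GripTite HEK293 line; 2% charcoal-stripped FBS overnight; plated, 4 hr 37C/5% CO2; cpd in DMSO + 17beta-estradiol, 18 hr 37C; LiveBLAzer B/G FRET substrate 2 hr RT; fluorescence intensity.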

[32] = qHTS assay to identify small molecule antagonists of the estrogen receptor alpha (ER-alpha) signaling pathway - cell viability counter screen (AID 743074);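 also: HEK293 cells carrying ER-alpha-UAS-bla reporter stimulated with 17beta-estradiol; nearly all actives have a fitted effect of over 45% in size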
[33] = molecular target: Estrogen receptor (Homo sapiens) (UniProt P03372); experiment: qHTS assay to identify small molecule agonists of the estrogen receptor alpha (ER-alpha) signaling pathway (AID 743075);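 also: HEK293 GripTite cells with ER-alpha and UAS-driven beta-lactamase reporter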
[34] = qHTS assay to identify small molecule antagonists of the estrogen receptor alpha (ER-alpha) signaling pathway using the BG1 cell line (AID 743080);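 also: BG1 cells stimulated with 17beta-estradiol alongside compound; series mostly up to about 70 µM; nearly all actives have a fitted effect of over 25% in size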
Summary of the method: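 Quantitative HTS on the Tox21 10K library: BG1 cells with endogenous ER-alpha and ERE-luciferase reporter, 17beta-estradiol stimulation, 21.5 h compound exposure, luminescence endpoint with parallel fluorescence cytotoxicity counter-read.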

Aromatase (Homo sapiens) = Aromatase (Homo sapiens) (UniProt P11511); experiment: qHTS assay to identify aromatase inhibitors (AID 743083; active = well fitted curve in the direction sought with a large enough effect in the repeat runs; an effect the other way counts as inactive or inconclusive)
Chain of Aromatase (Homo sapiens) (P11511 whole entry, looked up): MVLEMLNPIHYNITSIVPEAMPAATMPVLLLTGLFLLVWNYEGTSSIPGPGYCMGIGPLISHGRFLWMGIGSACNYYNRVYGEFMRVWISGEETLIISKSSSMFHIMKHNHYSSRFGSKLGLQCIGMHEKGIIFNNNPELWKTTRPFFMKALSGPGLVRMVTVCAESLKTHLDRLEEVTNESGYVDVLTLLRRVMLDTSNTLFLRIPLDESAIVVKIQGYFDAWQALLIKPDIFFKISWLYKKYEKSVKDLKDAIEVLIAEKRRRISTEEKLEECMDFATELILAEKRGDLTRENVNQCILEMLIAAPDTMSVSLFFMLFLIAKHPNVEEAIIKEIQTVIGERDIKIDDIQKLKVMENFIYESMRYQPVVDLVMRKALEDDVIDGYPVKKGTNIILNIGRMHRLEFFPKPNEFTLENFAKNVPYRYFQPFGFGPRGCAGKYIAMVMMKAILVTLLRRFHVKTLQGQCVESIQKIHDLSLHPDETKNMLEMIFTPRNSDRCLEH

[35] = molecular target: Aryl hydrocarbon receptor (Homo sapiens) (UniProt P35869); experiment: qHTS assay to identify small molecule that activate the aryl hydrocarbon receptor (AhR) signaling pathway (AID 743085; active = well fitted curve in the direction sought with a large enough effect in the repeat runs; an effect the other way counts as inactive or inconclusive; also: potency is read from the fitted curve at half-maximal effect; nearly all actives have a fitted effect of over 15% in size)
Chain of Aryl hydrocarbon receptor (Homo sapiens) (P35869 whole entry, looked up): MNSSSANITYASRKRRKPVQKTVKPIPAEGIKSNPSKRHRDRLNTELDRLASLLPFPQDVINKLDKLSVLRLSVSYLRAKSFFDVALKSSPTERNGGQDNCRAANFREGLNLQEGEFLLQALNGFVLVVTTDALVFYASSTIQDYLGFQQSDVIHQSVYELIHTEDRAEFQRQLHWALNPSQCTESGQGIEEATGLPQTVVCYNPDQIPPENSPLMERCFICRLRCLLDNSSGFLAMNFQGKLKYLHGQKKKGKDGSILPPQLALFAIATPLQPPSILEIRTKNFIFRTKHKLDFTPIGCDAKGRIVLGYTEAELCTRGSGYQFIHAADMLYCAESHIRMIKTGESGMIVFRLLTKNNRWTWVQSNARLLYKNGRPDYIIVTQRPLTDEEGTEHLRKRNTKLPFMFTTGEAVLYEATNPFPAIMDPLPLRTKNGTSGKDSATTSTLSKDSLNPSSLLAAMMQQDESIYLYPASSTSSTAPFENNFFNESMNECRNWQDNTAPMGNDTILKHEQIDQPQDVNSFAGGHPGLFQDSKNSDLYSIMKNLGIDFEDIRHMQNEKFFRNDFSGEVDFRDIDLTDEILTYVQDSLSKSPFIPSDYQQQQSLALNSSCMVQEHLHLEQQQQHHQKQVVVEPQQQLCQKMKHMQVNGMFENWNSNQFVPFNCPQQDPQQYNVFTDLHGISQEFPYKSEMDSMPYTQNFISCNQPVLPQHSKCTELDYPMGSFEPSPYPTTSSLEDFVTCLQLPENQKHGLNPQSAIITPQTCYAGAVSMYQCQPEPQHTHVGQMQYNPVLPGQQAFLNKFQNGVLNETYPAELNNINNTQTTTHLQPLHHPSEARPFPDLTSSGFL
Summary of the method: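 HepG2 cells stably carrying a 20-DRE firefly luciferase reporter (HG2L7.5c1) treated with compound for 24 hr at 37C. Luciferase read by ONE-Glo luminescence, with CellTiter-Fluor viability read first.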

[36] = qHTS assay to identify small molecule that activate the aryl hydrocarbon receptor (AhR) signaling pathway - cell viability counter screen (AID 743086; active = well fitted curve in the direction sought with a large enough effect in the repeat runs; an effect the other way counts as inactive or inconclusive; also: potency is read from the fitted curve at half-maximal effect; nearly all actives have a fitted effect of over 45% in size)
Summary of the method: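 Cytotoxicity counter screen: CellTiter-Fluor signal (30 min, 37 C) in 4000 HepG2 cells/well carrying the DRE-luciferase reporter, following 24 h compound exposure at 37 C.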

[37] = molecular target: Peroxisome proliferator-activated receptor gamma (Homo sapiens) (UniProt P37231); experiment: qHTS assay to identify small molecule agonists of the peroxisome proliferator-activated receptor gamma (PPARg) signaling pathway (AID 743094; active = well fitted activation curve with a large enough effect in the signal ratio in the repeat runs, not every such curve was filed as active; the % refers to the signal ratio)
Chain of Peroxisome proliferator-activated receptor gamma (Homo sapiens) (P37231 whole entry, looked up): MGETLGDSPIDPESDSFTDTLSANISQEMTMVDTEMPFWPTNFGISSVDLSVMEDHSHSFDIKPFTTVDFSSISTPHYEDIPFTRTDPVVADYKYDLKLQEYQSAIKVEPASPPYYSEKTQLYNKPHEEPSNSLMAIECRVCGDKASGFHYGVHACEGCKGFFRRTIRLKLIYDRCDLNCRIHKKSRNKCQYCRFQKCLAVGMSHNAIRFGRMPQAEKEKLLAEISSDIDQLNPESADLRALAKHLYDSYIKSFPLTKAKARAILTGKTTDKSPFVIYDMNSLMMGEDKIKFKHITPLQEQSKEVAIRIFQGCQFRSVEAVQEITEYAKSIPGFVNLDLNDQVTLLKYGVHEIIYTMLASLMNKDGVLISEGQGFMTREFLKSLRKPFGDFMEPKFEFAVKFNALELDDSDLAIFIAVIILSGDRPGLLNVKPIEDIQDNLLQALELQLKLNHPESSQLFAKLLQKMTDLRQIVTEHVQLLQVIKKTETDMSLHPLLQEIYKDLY
Summary of the method: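 Beta-lactamase FRET fluorescence was the read-out after a 1 h room-temperature substrate step, following 17 h compound treatment at 37C of HEK293H cells expressing a UAS-driven bla reporter responsive to PPARg.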

Measured: Potency

O=S(=O)(O)c1ccc2ccccc2c1
inactive: [1] | [2] | [3]

CCCCCCn1c(=O)c2c(ncn2C)n(C)c1=O
inactive: [1] | [2] | [3]

CCOc1cc([N+](=O)[O-])c(OCC)cc1N1CCOCC1
inactive: [1] | [2] | [3]

CCCSc1cc(OC)c(CCN)cc1OC
active: [4] 32.5 µM | [22] 0.183 µM | [23] 0.258 µM | [24] 0.258 µM | [26] 6.55 µM | [29] 29 µM | [30] 32.5 µM | Aromatase (Homo sapiens) 32.5 µM | [35] 29 µM | [36] 32.5 µM
not listed: [1] | [2] | [3]
inactive: all other assays above

CCOc1ccc(NC(N)=O)cc1
inactive: [1] | [2] | [3]

[Cl][Nd]([Cl])[Cl]
inactive: [1] | [2] | [3]

O=CN(CCO)CCO
inactive: [1] | [2] | [3]
